Screening results: PubChem BioAssay, National Center for Advancing Translational Sciences (NCATS)
An excerpt weighted towards active compounds, which were near 11% of everything screened.
G9a inh = blocks human histone lysine methyltransferase G9a. G9a H3K9 monomethylation, AlphaScreen, 2 h. AID 504332. 350,000 tested, 8.8% active. Potency, µM (titrated, usually from 102 µM), most hits filed as inhibitors; further: nearly all actives have a fitted effect of over 75% in size
Target sequence (Q96KQ7 913-1193 limits assumed): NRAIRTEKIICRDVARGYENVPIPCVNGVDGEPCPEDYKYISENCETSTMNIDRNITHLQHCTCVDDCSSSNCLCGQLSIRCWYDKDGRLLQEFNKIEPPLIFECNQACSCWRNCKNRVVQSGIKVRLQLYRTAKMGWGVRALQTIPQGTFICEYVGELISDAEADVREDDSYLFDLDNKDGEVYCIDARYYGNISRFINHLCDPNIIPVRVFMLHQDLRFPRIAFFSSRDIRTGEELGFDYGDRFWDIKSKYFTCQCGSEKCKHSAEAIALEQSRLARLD
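Enzyme 20 nM + cpd, 15 min RT; add b-H3K9 pep 500 nM / SAM 20 uM; 2 h RT; anti-H3K9me1 Ab 0.5 ug/mL + SA donor / anti-rabbit acceptor beads 20 ug/mL each, 10 min; AlphaScreen read.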
L3MBTL1 inh = inhibitors of human L3MBTL1. AlphaScreen L3MBTL1–H3K9me1 peptide binding. Q9Y468. 230,000 tested, 0.66% active. Potency, µM (doses to about 57.1 µM), actives largely listed as inhibitors; further: nearly all actives have a fitted effect of over 60% in size
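First, the protein-peptide complex forms for 30 min at room temperature (L3MBTL1 50 nM, biotinylated H3K9me1 peptide 75 nM). Next, compounds are pin-transferred and incubated 30 min. Finally, AlphaScreen beads are added and read after 30 min.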
JMJD2A Tudor = inhibitors of human JMJD2A Tudor domain; O75164; AID 504339; Potency, µM (titrated, usually from 114 µM), hits mostly inhibitors; 390,000 tested, 4.4% active; AlphaScreen JMJD2A-Tudor / H3K4me3 peptide binding; further: nearly all actives have a fitted effect of over 50% in size
HP1b chromo inh = HP1-beta chromodomain-methylated histone interaction inhibition | 390,000 tested, 0.56% active | Potency, µM (highest dose often 114 µM), hits mostly inhibitors | P83916 | AlphaScreen HP1-beta / biotin-H3K9me3 peptide binding; further: nearly all actives have a fitted effect of over 70% in size
Target sequence (P83916 whole entry, looked up): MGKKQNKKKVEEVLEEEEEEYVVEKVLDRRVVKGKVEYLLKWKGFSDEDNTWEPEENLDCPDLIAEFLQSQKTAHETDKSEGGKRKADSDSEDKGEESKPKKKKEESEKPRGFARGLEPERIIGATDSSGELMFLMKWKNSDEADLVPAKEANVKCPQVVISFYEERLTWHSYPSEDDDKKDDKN
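Compound inhibition of the preformed complex between 50 nM HP1-beta and 50 nM biotinylated H3K9me3 peptide was read by AlphaScreen. Buffer was PBS pH 7.4 with 0.01% Tween-20. Incubations ran 30 min at room temperature, with 10 ug/mL donor/acceptor beads.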
BAZ2B block = inhibitors of human BAZ2B bromodomain | 360,000 tested, 4.4% active | Potency, µM (highest dose often 114 µM), hits mostly inhibitors | AlphaScreen BAZ2B-H3K14Ac peptide displacement; further: nearly all actives have a fitted effect of over 60% in size
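Complex of BAZ2B and biotin-H3K14Ac (50 nM apiece) forms over 30 min at RT, then faces library compounds up to 110 uM for another 30 min; AlphaScreen beads added, 20 min dark incubation, luminescence read.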
Hits are given with their value; – = inactive; ? = inconclusive; · = no result given; [ ] = dose if it differs, or a comment. The call rests on the fitted dose curve; in most records, active means well fitted inhibition curve with a large enough effect; inconclusive means small, poorly fitted or top-dose-only effect; inactive means no such curve, though single readings can be large or run the other way.

SMILES	G9a inh	L3MBTL1 inh	JMJD2A Tudor	HP1b chromo inh	BAZ2B block
O=S(=O)(NCc1ccccc1)c1ccc2[nH]c3c(c2c1)CCCCC3	14µM	·	?	–	–
COc1ccc2sc(N(CCN(C)C)C(=O)c3ccc4ccccc4c3)nc2c1	40µM	·	40µM	–	?
CCC1CC=CC2C1C(=O)N(Cc1ccccc1)C2c1cc(C)ccc1F (stereo not given)	·	·	–	–	·
CCC(=O)N(Cc1cc(=O)[nH]c2ccccc12)c1cccc(C)c1	10µM	–	79µM	–	–
CCOC(=O)C1CCN(c2nc3c(S(=O)(=O)c4ccccc4)nnn3c3ccc(Cl)cc23)CC1	–	·	–	–	–
O=C(c1cccc(C(F)(F)F)c1)N1CCN(C2CCCCC2)CC1	–	–[11.4 µM]	–	–	–
CC1(C)C2CCC(C2)C1(C)NC(=O)CNCC1CCCCC1 (stereo not given)	5.62µM	–	?	?	·
Cc1ccc2nc(N(Cc3cccnc3)C(=O)c3ccco3)sc2c1	–	·	–	–	–
CC(C)C[C@H](NC(=O)c1nc[nH]c1C(=O)N[C@@H](CC(C)C)C(=O)OCc1ccccc1)C(=O)OCc1ccccc1	·	–	–	–	–
CCOc1ccc(-c2c(C)nn3c(C)c(C(=O)NCCc4ccccc4)cnc23)cc1OCC	–	·	–	–	–
CCNc1nc(NC(C)C)nc(NC(C)(C)C)n1	·	–	–	–	–
CSc1ccccc1OCc1cc(C(=O)N(C)CCn2nc(C)cc2C)no1	–[0.501 µM]	·	13µM	–	?
COc1ccc(NC(=O)c2c(NCc3cccc(OC)c3)sc3c2CCCC3)cc1	?	·	?	–	–
COc1ccc(N2CCN(CCNC(=O)c3ccc4nc5ccccc5c(=O)n4c3)CC2)cc1	–	·	–	–	–
CCOc1ccc(NC(C)C(=O)N/N=C/c2cccs2)cc1 (stereo not given)	45µM	–	–	–	?
CC[C@]1(c2ccccc2)C(=O)N(C(=O)OC)N1C(=O)OC	·	–	–	–	–
CCOC(=O)c1c(-c2ccc(C)cc2)csc1NC(=O)c1cc(=O)c2cc(C)ccc2o1	?	·	56.2µM	?	?
O=C(CSc1nnc2c(n1)[nH]c1ccccc12)Nc1ccc(N2CCOCC2)cc1	·	–	32µM	–	–
Cc1cc(C)n(-c2nc3cc(Cl)c(Cl)cc3nc2Nc2c(C)cccc2C)n1	–	·	–	–	–
COc1ccc(OCC(=O)Nc2c(C(=O)N(CCN(C)C)Cc3ccco3)oc3ccccc23)cc1	–	·	?	?	71µM
Oc1ccc(Nc2ccc3ccccc3c2)cc1	·	·	40µM	?	·
COC(=O)[C@@H](c1ccccc1Cl)N1CCc2sccc2C1	–	·	·	·	·
Cc1cccc(C(=O)NC(=S)Nc2ccccc2C(=O)O)c1	44.7µM	–	–	?	–
CC(=O)c1c(C)[nH]c(C(=O)CSc2ccc(F)cc2)c1C	–	–	–	–	–
CC(=O)N1CCc2c(sc(NC(=O)C3CCCCC3)c2C(N)=O)C1	?	–	–	–	–
SMILES	G9a inh	L3MBTL1 inh	JMJD2A Tudor	HP1b chromo inh	BAZ2B block
CN=c1scc(-c2ccc(OC)cc2)n1/N=C(\C)c1cccnc1	32µM	?	50µM	45µM	32µM
COc1ccccc1CCNC(=O)c1nccnc1C(=O)O	35.5µM	·	–	–	–
COc1ccc(C(=O)Oc2ccc(/C=N/Nc3ccc(Cl)c(C(=O)O)c3)cc2OC)cc1	35µM	·	?	–	50µM
C=CCSc1nnc(-c2cc3c(C(F)(F)F)nn(C)c3s2)n1C	70.8µM	–	–	–	–
COc1ccc(OC)c(S(=O)(=O)N2CCN(S(=O)(=O)c3ccc4c(c3)OCCO4)CC2)c1	·	·	–	·	·
CCN(CC)C(=O)c1ccc(Oc2ccc([N+](=O)[O-])cc2Cl)cc1	?	–[11.4 µM]	–	–	–
O=C(Cn1nc(-c2ccc(Cl)cc2)ccc1=O)NCc1ccccc1Cl	–	·	–	–	–
Cc1ccc(S(=O)(=O)Nc2ccc3ccccc3c2[N+](=O)[O-])cc1	·	·	–	–	·
Cc1ccc(N2C(=O)C(CC(=O)Nc3ccc(F)cc3)N(CCC3=CCCCC3)C2=O)cc1 (stereo not given)	–	·	–	–	–
O=C(O)CC(NC(=O)C1c2ccccc2Oc2ccccc21)c1ccc(Cl)cc1 (stereo not given)	11.2µM	–	–	–	–
CN1CCC(OC(=O)c2cc3cc(Cl)cc(Cl)c3oc2=O)CC1	?	–	–	–	–
